Out of some 1,200 compounds screened, about 60 (5%) were called active. Inconclusive results (about 1%) are left out.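 The calls were made as follows: active = Decreasing signal and fitted IC50 at most twice the top valid tested dose; inconclusive = Bad fit or a level curve showing 30 to 70% inhibition; inactive = the rest.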 The list is a sample of the results. Entries with a potency or affinity are not part of this list.
Each compound was assayed against NAD-dependent protein deacylase sirtuin-5, mitochondrial (Homo sapiens) (UniProt Q9NXA8) (assay: sirtuin-5 deacylation blockers, concentration series – biochemical, fluorescence imaging, cherry-pick, set 5, dose response (AID 720591)). Details: Purified SirT5, succinyl-peptide AMC, trypsin-coupled fluorescence; series mostly up to 15 µM.
NAD-dependent protein deacylase sirtuin-5, mitochondrial (Homo sapiens), sequence (Q9NXA8 whole entry, looked up): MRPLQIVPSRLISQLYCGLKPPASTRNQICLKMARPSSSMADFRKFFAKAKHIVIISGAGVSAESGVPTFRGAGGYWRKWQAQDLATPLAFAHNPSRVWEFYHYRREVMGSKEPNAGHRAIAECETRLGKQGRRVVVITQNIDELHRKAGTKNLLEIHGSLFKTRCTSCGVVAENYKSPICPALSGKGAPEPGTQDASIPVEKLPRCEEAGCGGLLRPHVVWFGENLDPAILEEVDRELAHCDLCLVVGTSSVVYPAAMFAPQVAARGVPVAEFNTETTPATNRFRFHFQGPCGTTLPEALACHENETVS

outcome, inactive:
O=C(Cc1ccc(Cl)cc1)Nc1ccc(C(=O)N2CCCCC2)cc1
O=C(Nc1cccc(Br)c1)c1ccc(CSc2ccccc2)cc1
CN(C)C(=O)c1ccc(NC(=O)c2sccc2-c2ccccc2)cc1
O=C(Cc1ccc(Cl)cc1)Nc1ccc(CN2CCCCC2)cc1
C[C@@H](CSc1ccc(Br)cc1)CN1CC[C@H](NC(=O)OCc2ccccc2)CCC1=O
Cc1cccc(C)c1NC(=O)CN(Cc1ccccc1)Cc1ccccc1
CC(C)C(=O)Nc1cccc(COc2ccccc2CN(Cc2ccccc2)C(=O)OC(C)(C)C)c1
Cc1ccc(CNC(=O)CCc2ccc(S(=O)(=O)NCC(C)C)cc2)cc1
Cc1ccn2cc(CSc3ccccc3)nc2c1
Clc1ccc(SCc2cn3ccccc3n2)cc1
Cc1cccc(COC[C@H](Cc2ccccc2)N2CCN(C(=O)c3cc(Cl)cc(Cl)c3)CCC2=O)c1
CCOC(=O)C1(C)CCN1C(=O)c1cccc(Cl)c1 (configuration not stated)
COc1cc(OC)c(NS(=O)(=O)c2cc(C(=O)OCC(=O)NCC3CCCO3)ccc2OC)cc1Cl (configuration not stated)
COc1cc(C(=O)NCCN2CCN(C(=O)c3cc(OC)c(OC)c(OC)c3)CC2)cc(OC)c1OC
COc1cc(C(=O)N2CCNCC2)cc(OC)c1OC
CCN(C(=O)COC(=O)CNC(=O)c1ccccc1C)C1=CCCCC1
CNC(=O)CSc1nnc(-c2ccco2)n1-c1cccc(OC)c1
COc1ccc(-n2c(SCC(N)=O)nnc2-c2ccco2)cc1
COc1ccc(-c2cccc(C3CC=CC4C3C(=O)N(Cc3ccccc3)C4c3ccc(C(F)(F)F)cc3)c2)cc1 (configuration not stated)
CC(=O)N1N=C(c2cccc(NS(C)(=O)=O)c2)CC1c1cccs1 (configuration not stated)
COC(=O)c1ccc(C)c(NC(=O)CSc2sc3c(O)cc(=O)[nH]c3c2C#N)c1
CSc1nsc(SCC(=O)Nc2ccc(Cl)c(C(=O)O)c2)n1
CCCCc1c(-c2ccccc2F)ncn1CCc1ccccc1OC
C[C@H](NC(=O)OCc1ccccc1)C(=O)NNC(=O)[C@H](C)NC(=O)OCc1ccccc1
CC(C)c1ccc(NC2CCCN(C(=O)CC3CCCC3)C2)cc1 (configuration not stated)
Cc1ccsc1C(=O)NNC(=O)CCN1CCN(c2ccccc2)CC1
Cc1ccc(-c2csc(NC(=O)Cn3[nH]c(=O)c4ccccc4c3=O)n2)cc1
Cc1sc(NC(=O)Cn2[nH]c(=O)c3ccccc3c2=O)nc1-c1ccccc1
CCN(c1ccccc1)S(=O)(=O)c1ccc2[nH]c(=O)[nH]c2c1
Cc1cc(C)c(OCC(=O)NCC(C)(C)N2CCOCC2)c(C)c1
Cc1ccc2cc(CN(Cc3ccc(F)cc3)Cc3nnnn3C3CCCC3)c(=O)[nH]c2c1
Cn1cc(Br)c(C(=O)Nc2c(F)c(F)c(F)c(F)c2F)n1
CN(C)CCNC(=O)c1cccc(S(=O)(=O)Nc2ccccc2F)c1
COc1ccc(OCC(=O)Nc2ccc(NC(=O)c3cccs3)cc2)cc1
CCN(CC(=O)Nc1ccc(NC(C)=O)cc1)C(=O)c1ccc(COc2ccc(C(C)(C)C)cc2)cc1
Cc1ccc(C(C(=O)NC2CCCC2)N(Cc2ccco2)C(=O)CCC(=O)Nc2cc(C)on2)cc1 (configuration not stated)
Cc1ccccc1OCC(O)CN1CCN(CC(O)COc2ccccc2C)CC1 (configuration not stated)
CCOC(=O)C1CCc2c(ccc3ccccc23)N1CCC#N (configuration not stated)
CC(C)(C)Cc1nnc(NC(=O)Cc2cccs2)s1
CN(C)CCCNC(=O)c1cc(C(=O)c2ccccc2F)c[nH]1
COc1ccc(C(=O)OCCN2CCCCC2)cc1
Cc1ccc(C(C(=O)NC(C)(C)C)N(Cc2ccco2)C(=O)CCC(=O)Nc2ccccn2)cc1 (configuration not stated)
CCC(C)(C)NC(=O)C(c1ccc(OC)cc1)N(Cc1ccco1)C(=O)CCC(=O)Nc1cc(C)on1 (configuration not stated)
COc1ccc([C@H]2N[C@]3(CCCN(Cc4cccn4C)C3=O)[C@H]3C(=O)N(C)C(=O)[C@@H]23)cc1
C=CCn1c(SCC(=O)c2ccc(O)c(O)c2)nnc1-c1ccc(C)cc1
COc1ccc(C)cc1N(C)C(=O)Cc1c(C(=O)O)n(C)c2ccccc12
COc1ccccc1NC(=O)CNc1ccc(F)c(Cl)c1
CC1CN(CCOc2ccccc2-c2ccccc2)CC(C)O1 (configuration not stated)
CCc1ccc(N(C(=O)CCC(=O)Nc2cc(C)on2)C(C(=O)NC2CCCC2)c2ccco2)cc1 (configuration not stated)
COc1cc(C(C)=O)ccc1OCc1cn(CC(=O)c2ccc(O)cc2)nn1
CS(=O)(=O)N(CC(=O)N1CCCCCC1)c1cccc(F)c1
CS(=O)(=O)N(CC(=O)N1CCCC1)c1cccc(F)c1
C#CC1(NC(=O)NCCCC)CCCCC1
Fc1ccc(-c2nc3ccc(Cl)cn3c2Cc2cccc(F)c2)cc1
Cc1ccc2nc(-c3ccccc3)c(Cc3cccc(Cl)c3)n2c1
COc1ccccc1CNS(=O)(=O)c1cccs1
C=C(C)Cn1c(N2CCN(c3ccc(OC)cc3)CC2)nc2c1c(=O)n(C)c(=O)n2C
Cn1cnc2c(NCc3ccco3)ncnc21
COC(=O)c1cccc(NC(=O)CSc2nnc(COc3ccc(C#N)cc3)n2-c2ccccc2)c1
Cc1cn(CC(=O)NCc2ccccc2)c(=O)[nH]c1=O
O=C1OCCOC2CCCc3oc(C4=CCCCC4)c1c32 (configuration not stated)
Cc1ccc(NS(=O)(=O)c2ccc3c(c2)N(C)CCO3)cc1
Cc1ccc2nc(SC(C)C(=O)N3CC(C)OC(C)C3)[nH]c2c1 (configuration not stated)
Cc1ccccc1NS(=O)(=O)c1ccc(C(=O)NCC2CCCO2)cc1 (configuration not stated)
O=C(c1ccc(F)cc1)N1CCOCC1
O=C(CSc1ccccc1Cl)N1CCOCC1
CCOc1ccc(C(C)C)cc1S(=O)(=O)n1ccnc1C
Cc1ccc(S(=O)(=O)N(C)c2ccc(NS(C)(=O)=O)cc2)cc1
Cc1cccc(OC(=O)Nc2ccc(C(=O)O)c(O)c2)c1
Cc1ccc(NC(=O)COCC(=O)Nc2ccc(F)cc2)cc1
O=C(Nc1ccccc1C(=O)O)c1cc(S(=O)(=O)Nc2ccccc2)ccc1Cl
Cc1cc(NC(=O)CCC(=O)N(CCc2ccccc2)C(C(=O)NC2CCCC2)c2ccco2)no1 (configuration not stated)
COc1ccc(CCNS(=O)(=O)c2cc3c4c(c2)CC(=O)N4CCC3)cc1
Nc1cccc(-c2csc(-n3ncc(C(=O)O)c3C(F)(F)F)n2)c1
O=C(O)c1ccc2c(c1)ncn2C1CCCC1
Cc1ccnc(NC(=O)CCC(=O)N(Cc2ccco2)C(C(=O)NC(C)C)c2ccc(F)cc2)c1 (configuration not stated)
NNC(=O)Cn1c(-c2ccccc2)cc2ccccc21
CC(C)(C)OC(=O)N(CCc1ccccc1)Cc1ccc(OCc2cccc(NC(=O)C3CC3)c2)cc1
COc1ccc(CCNC(=O)[C@H](C)NC(=O)N2CCn3c2nc2ccccc23)cc1OC
Cc1ccccc1CN1CCN(Cc2ccc3cccc(F)c3n2)CC1CCO (configuration not stated)
CNCc1cc(Br)c(OCC(=O)Nc2ccccc2OC)c(OC)c1
COc1cccc(NC(=O)c2ccccc2)c1
COc1ccc(CC(=O)Nc2ccc(C(=O)NCC(C)C)cc2)cc1
Cc1cc2nc(CSc3ccccc3)cc(=O)n2[nH]1
CCCCCCCCN1[C@@H](CC(=O)O)c2cc(C(F)(F)F)ccc2S1(=O)=O
Cc1c(Cc2ccc3c(c2)OCO3)sc(NC(=O)c2ccccc2)c1C(N)=O
Cc1cccc2nc(CSc3ccc(Cl)cc3)cn12
Clc1ccc2nc(CSc3ccccc3)cn2c1
Cc1cccc(N(C(=O)c2snc(C(N)=O)c2N)C(C(=O)NCC2CCCO2)c2ccc3ncccc3c2)c1 (configuration not stated)
O=S(=O)(NCc1ccc2c(c1)OCO2)c1ccccc1F
Cc1cccc(Cl)c1NC(=O)NCCCN1CCCCC1C (configuration not stated)
CCN(CC)c1ccc(S(=O)(=O)N2CCOCC2)cc1NC(=O)Nc1ccccc1
Cc1ccc(S(=O)(=O)N2CCOCC2)cc1NC(=O)CSc1nnc2n1CCCCC2
CCOC(=O)C(N)CSC1CC(=O)N(c2ccc(OCC)cc2)C1=O (configuration not stated)
CCOc1ccc(CN2CCN(C(=O)c3cccc(F)c3)CC2)cc1
CCc1nnc(NC(=O)CCC(=O)N2CCN(c3cc(C)ccc3C)CC2)s1
Cc1cccc(N2CCN(C(=O)c3ccc4nc[nH]c4c3)CC2)c1C
CC1(C(=O)NS(=O)(=O)c2ccccc2Cl)CCN1C(=O)Cc1cccc2ccccc12 (configuration not stated)
COc1cc(C(C)=O)ccc1OC(=O)CN1C(=O)c2ccccc2C1=O
Cc1c(C(=O)c2ccc(N(C)C)cc2)c2ccccn2c1CCC#N
CCc1nonc1NC(=O)c1oc2ccc(Cl)cc2c1C
COc1ccc2c(c1)C(=O)O[C@@H](c1ccccc1)C[C@@H](O)C(=O)CC2
CCOc1ccc(OCC)c(NC(=O)C2CCCN(C(=O)c3ccc(Cl)cc3)C2)c1 (configuration not stated)
COc1ccc(OC)c(NC(=O)CSc2nnc(CNC(=O)c3cccs3)o2)c1
COc1ccc(C(=O)OC(C)C(=O)NCC2CCCCC2)cc1S(=O)(=O)N1CCOCC1 (configuration not stated)
CCC(=O)Nc1cccc(-c2cc3ccccc3oc2=O)c1
COc1cc2cc(C#N)c(SCC(=O)Nc3cc(C)on3)nc2cc1OC
